Laboratory results taken from PubChem BioAssay (Tox21).
“And” between values parts separate entries of the source, which are not always exact repeats. Equal values may be shown once. The source made the active and inactive calls. Entries that show only a call come without a potency. Unless noted, calls come from the whole dose curve; as a rule, active = well fitted curve in the direction sought with a large enough effect in the repeat runs; inconclusive = weak or mixed curves; inactive = no such curve, though single readings can be large; an effect the other way counts as inactive or inconclusive.

What was measured:
[1] = qHTS assay for small molecules that induce genotoxicity in human embryonic kidney cells expressing luciferase-tagged ATAD5 (AID 651632); note: nearly all actives have a fitted effect of over 15% in size; note: potency is the fitted concentration of half-maximal effect
In short: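 Genotoxicity read-out via ATAD5-luciferase: HEK293T cells, 16 hr compound incubation at 37C, Amplite detection.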

[2] = qHTS assay for small molecules that induce genotoxicity in human embryonic kidney cells expressing luciferase-tagged ATAD5 - cell viability (AID 651634; calls by dose curve; note: nearly all actives have a fitted effect of over 25% in size; note: potency is the fitted concentration of half-maximal effect)
In short: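 Live-cell protease activity (CellTiter-Fluor, fluorescence) indicates viability. HEK293T cells with luciferase-tagged ATAD5; 15.5 hr compound treatment at 37C.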

[3] = qHTS assay for small molecule disruptors of the mitochondrial membrane potential - cell viability (AID 720634; calls by dose curve; note: nearly all actives have a fitted effect of over 20% in size; note: potency is the fitted concentration of half-maximal effect)
In short: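 Human hepatoma HepG2 cells were treated for 1 hr with test chemicals, then given m-MPI dye and CellTiter-Glo. Cell viability reflects luminescence proportional to cellular ATP.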

[4] = qHTS assay for small molecule disruptors of the mitochondrial membrane potential (AID 720635); note: potency is the fitted concentration of half-maximal effect
In short: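 HepG2 cells exposed to compound 1 hr at 37C, then Mito-MPS dye 30 min. Ratio read of aggregate (540/590 nm) versus monomer (490/535 nm) fluorescence.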

[5] = qHTS assay to test for compound auto fluorescence at 590 nm (red) in HepG2 cells (AID 720674)
In short: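 Fluorescence at 590 nm emission following 540 nm excitation was recorded from HepG2 wells one hour after compound transfer, with DMSO-only wells as vehicle and Rose Bengal sodium equivalency as the scale.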

[6] = qHTS assay to test for compound auto fluorescence at 535 nm (green) in HepG2 cells (AID 720675); note: potency is the fitted concentration of half-maximal effect
[7] = qHTS assay to test for compound auto fluorescence at 460 nm (blue) in HEK293 cells (AID 720678)
In short: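 Measured: blue fluorescence (Ex 405/Em 460 nm) of compound-treated HEK293 cells, incubated overnight at 37C with 5% CO2 and scaled to triamterene equivalents.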

[8] = qHTS assay to test for compound auto fluorescence at 590 nm (red) in HEK293 cells (AID 720679)
In short: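 Using HEK293 cells at 2,000 per well, the screen added 23 nL of each compound after cell attachment and incubated overnight (37C, 5% CO2). The plate reader then captured red-label fluorescence, Ex/Em 540/590nm.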

[9] = qHTS assay to test for compound auto fluorescence at 460 nm (blue) in HEK293 cell free culture (AID 720681)
In short: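 Compounds were added to cell-free DMEM with 10% FBS and fluorescence read directly. The blue channel used 405 nm excitation and 460 nm emission, with triamterene as the reference fluorophore.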

[10] = qHTS assay to test for compound auto fluorescence at 590 nm (red) in HEK293 cell free culture (AID 720683)
In short: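 Cell-free wells of DMEM with 10% FBS received compound, and intrinsic fluorescence was read at excitation/emission 540/590 nm. Values expressed as equivalence to Rose Bengal sodium.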

[11] = qHTS assay to test for compound auto fluorescence at 590 nm (red) in HepG2 cell free culture (AID 720684)
In short: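 Compounds are added to culture medium (MEM, 10% FBS) lacking cells, then fluorescence is read at excitation 540 nm, emission 590 nm, with Rose Bengal sodium as the equivalency standard.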

[12] = qHTS assay to test for compound auto fluorescence at 460 nm (blue) in HepG2 cell free culture (AID 720685)
In short: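 Compound (23 nL) or DMSO pinned into cell-free MEM with 10% FBS; blue fluorescence read at 405/460 nm excitation/emission, expressed as auto-fluorescence equivalency to triamterene.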

[13] = qHTS assay to test for compound auto fluorescence at 535 nm (green) in HepG2 cell free culture (AID 720686); note: potency is the fitted concentration of half-maximal effect
[14] = qHTS assay to test for compound auto fluorescence at 460 nm (blue) in HepG2 cells (AID 720687)
In short: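 HepG2 cells in MEM with 10% FBS, attached overnight at 37 C, were exposed to compound or DMSO for 1 hr at 37 C, 5% CO2. Blue fluorescence was read at 405/460 nm, with triamterene as reference fluorophore.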

[15] = target: Glucocorticoid receptor (Homo sapiens) (UniProt P04150); assay: qHTS assay to identify small molecule agonists of the glucocorticoid receptor (GR) signaling pathway (AID 720691; active = well fitted activation curve with a large enough effect in the signal ratio in the repeat runs, not every such curve was filed as active; inconclusive = weak or mixed curves, or effect the other way; inactive = no such curve, though single readings can be large or run the other way; the % refers to the signal ratio; note: potency is the fitted concentration of half-maximal effect); conditions: GR-bla HeLa, beta-lactamase reporter ratio, 18 h; activation: at 62.4 µM (top of the series)
Chain of Glucocorticoid receptor (Homo sapiens) (P04150 whole entry, looked up): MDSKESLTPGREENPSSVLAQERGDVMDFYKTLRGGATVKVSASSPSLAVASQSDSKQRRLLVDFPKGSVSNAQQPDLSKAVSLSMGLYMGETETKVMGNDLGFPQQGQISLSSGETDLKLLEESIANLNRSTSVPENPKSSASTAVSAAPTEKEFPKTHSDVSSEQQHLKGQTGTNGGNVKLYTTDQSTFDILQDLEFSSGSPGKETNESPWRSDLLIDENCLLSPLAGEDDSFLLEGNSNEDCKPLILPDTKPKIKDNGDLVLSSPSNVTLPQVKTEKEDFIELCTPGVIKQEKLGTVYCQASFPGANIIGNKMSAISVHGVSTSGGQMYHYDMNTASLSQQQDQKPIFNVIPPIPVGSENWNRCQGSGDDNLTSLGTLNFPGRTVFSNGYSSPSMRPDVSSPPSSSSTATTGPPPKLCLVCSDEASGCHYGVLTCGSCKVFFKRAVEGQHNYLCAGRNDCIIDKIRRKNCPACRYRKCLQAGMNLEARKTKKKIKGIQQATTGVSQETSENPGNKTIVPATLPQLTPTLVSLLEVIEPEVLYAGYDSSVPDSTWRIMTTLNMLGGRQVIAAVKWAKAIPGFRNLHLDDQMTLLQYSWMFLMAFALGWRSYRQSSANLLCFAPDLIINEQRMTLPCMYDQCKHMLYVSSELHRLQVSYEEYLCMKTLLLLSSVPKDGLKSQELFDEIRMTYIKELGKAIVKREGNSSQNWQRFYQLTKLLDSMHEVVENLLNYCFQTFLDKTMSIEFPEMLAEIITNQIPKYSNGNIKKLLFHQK
In short: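 Beta-lactamase reporter activity, read as fluorescence intensity, was measured in GR-bla HeLa cells exposed to compounds for 18 h at 37 C and then loaded with LiveBLAzer B/G FRET substrate for 2 h at room temperature.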

[16] = qHTS assay to test for compound auto fluorescence at 535 nm (green) in HEK293 cells (AID 720680)
[17] = qHTS assay to test for compound auto fluorescence at 535 nm (green) in HEK293 cell free culture (AID 720682)
In short: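 DMEM + 10% FBS, cell-free; cpd or DMSO pinned in; Ex485/Em535 read; output as fluorescein-equivalent signal.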

[18] = target: Glucocorticoid receptor (Homo sapiens) (UniProt P04150); assay: qHTS assay to identify small molecule antagonists of the glucocorticoid receptor (GR) signaling pathway (AID 720692; active = well fitted inhibition curve with a large enough effect in the signal ratio in the repeat runs, not every such curve was filed as active; inconclusive = weak or mixed curves, or effect the other way; inactive = no such curve, though single readings can be large or run the other way; the % refers to the signal ratio; note: potency is the fitted concentration of half-maximal effect)
In short: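 Fluorescence from cleaved LiveBLAzer B/G FRET substrate reports GRE-driven beta-lactamase in HeLa cells; compounds are tested against 5 nM dexamethasone (final) over 18 h at 37 C, substrate incubation 2 h at room temperature.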
Tags give direction and shape of the fitted curve or compound fluorescence and quenching.

SMILES | Potency [1] | Potency [2] | Potency [3] | Potency [4] | outcome [5] | Potency [6] | Potency [7] | outcome [8] | Potency [9] | outcome [10] | outcome [11] | Potency [12] | Potency [13] | Potency [14] | Potency [15] | outcome [16] | outcome [17] | Potency [18]
CC(=O)[C@]1(O)Cc2c(O)c3c(c(O)c2[C@@H](O[C@H]2C[C@H](N)[C@H](O)[C@H](C)O2)C1)C(=O)c1ccccc1C3=O | 0.841 µM (active) | 15 µM (active) | inactive | 5.55 µM (active) | inactive | 12.6 µM (active) | inactive | inactive | inactive | inactive | inactive | inactive | 14.1 µM [fluorescent] (active) | inactive | 23.9 µM [inconclusive] (active) |  |  | 
O=C(CCN1CCC(c2ccccc2)C1)c1ccc2c(c1)OCCO2 (stereo not drawn) | inactive | inactive | inactive | inactive | inactive | inactive | inactive |  | inactive | inactive | inactive | inactive |  |  | inactive | inactive |  | 
Nc1ccc(N)c([N+](=O)[O-])c1 |  |  |  | 1.09 µM (active) | inactive | inactive | inactive | inactive | inactive | inactive | inactive | inactive | inactive | inactive |  | inactive | inactive | 
CCc1cn([C@H]2C[C@H](O)[C@@H](CO)O2)c(=O)[nH]c1=O | inactive | inactive | inactive | inactive | inactive | inactive | inactive |  | inactive | inactive | inactive | inactive |  | inactive | inactive | inactive | inactive | inactive
C=CCN1C(=O)C(CC(C)C)NC1=S (stereo not drawn) | inactive | inactive | inactive | inactive | inactive | inactive | inactive |  | inactive | inactive | inactive | inactive | inactive | inactive | inactive | inactive | inactive | inactive
CC1=C(/C=C/C(C)=C/C=C/C(C)=C\C(=O)O)C(C)(C)CCC1 | inactive |  | inactive | 61.3 µM (active) | inactive | inactive | inactive | inactive | inactive | inactive | inactive | inactive | inactive | inactive |  | inactive | inactive | 
C(=C\c1ccncc1)/c1ccccc1 | 23.7 µM (active) | inactive | inactive | 3.76 µM (active) and 10.6 µM (active) | inactive | inactive | inactive | inactive | inactive | inactive | inactive | inactive | inactive | inactive | inactive | inactive | inactive | inactive
O=C(CCCCCCCCc1cccnc1)N1CCC(C=C(c2ccccc2)c2ccccc2)CC1 | inactive |  | 19.3 µM (active) | 24.3 µM (active) | inactive | inactive | inactive | inactive | inactive | inactive | inactive | inactive | inactive | inactive |  | inactive | inactive | 21.9 µM (active)
CCN1\C(=C/C=C/C=C/c2sc3ccccc3[n+]2CC)Sc2ccccc21 | inactive | 23.7 µM (active) and 26.6 µM (active) | inactive | 33.5 nM (active) and 266 nM (active) | inactive | inactive | inactive | inactive | inactive | inactive | inactive | inactive | inactive | inactive |  | inactive | inactive | 
CC(C)(C)c1ccc2c(S(=O)(=O)O)c(C(C)(C)C)ccc2c1 | inactive | inactive | inactive |  | inactive | inactive | inactive | inactive | inactive | inactive | inactive | inactive | inactive | inactive | inactive | inactive | inactive | inactive
COc1cccc(-c2ccc(/C=C\CN3CCCCCC3)cc2Cl)c1 | inactive | inactive | inactive |  |  | inactive | inactive | inactive | inactive | inactive | inactive | inactive | inactive | inactive |  | inactive | inactive | 
CNCCC=C1c2ccccc2CCc2ccccc21 |  |  | inactive |  | inactive | inactive | inactive | inactive | inactive | inactive | inactive | inactive | inactive | inactive |  |  | inactive | inactive
CC(=O)N(C)C |  |  |  |  |  | inactive | inactive | inactive | inactive | inactive | inactive | inactive |  | inactive |  |  | inactive | 
CCCCC[C@H](O)/C=C/[C@@H]1[C@@H](C/C=C\CCCC(=O)O)[C@@H](O)C[C@H]1O | inactive | inactive | inactive | inactive | inactive | inactive | inactive | inactive | inactive | inactive | inactive | inactive | inactive | inactive | inactive | inactive | inactive | 
CN[C@H]1CC[C@@H](c2ccc(Cl)c(Cl)c2)c2ccc(S(N)(=O)=O)cc21 | inactive |  | inactive | 8.63 µM (active) | inactive | inactive | inactive |  | inactive | inactive | inactive | inactive |  | inactive |  | inactive | inactive | 
C=CC(N)CCC(=O)O (stereo not drawn) | inactive | inactive | inactive |  | inactive | inactive | inactive | inactive | inactive | inactive | inactive | inactive |  | inactive | inactive | inactive | inactive | inactive
C=CCc1cc(S(=O)(=O)c2ccc(O)c(CC=C)c2)ccc1O | inactive | inactive | inactive | 27.3 µM (active) | inactive | inactive | inactive |  | inactive | inactive | inactive | inactive | inactive | inactive | inactive |  | inactive | 
CCCCCCCCCCCCCCCCC(C(=O)O)C(O)(CC(=O)O)C(=O)O (stereo not drawn) | inactive | inactive | inactive |  | inactive | inactive | inactive | inactive | inactive | inactive | inactive | inactive | inactive | inactive |  | inactive | inactive | 
CCCCCCCC1CCC(=O)O1 (stereo not drawn) |  |  |  |  | inactive | inactive | inactive | inactive | inactive | inactive | inactive | inactive | inactive | inactive |  | inactive | inactive | 
NCC[C@H](O)C(=O)N[C@@H]1C[C@H](N)[C@@H](O[C@H]2O[C@H](CN)CC[C@H]2N)[C@H](O)[C@H]1O[C@H]1O[C@H](CO)[C@@H](O)[C@H](N)[C@H]1O | inactive |  | inactive | inactive | inactive | inactive | inactive | inactive | inactive | inactive | inactive | inactive | inactive | inactive |  | inactive | inactive | 
CCCCCCCCCCCCCCCCCCNC(=O)OC1CCN(C(=O)OC[C@H](COC(=O)N(Cc2cccc[n+]2CC)C(=O)c2ccccc2OC)OC)CC1 | inactive |  |  |  | inactive | inactive | inactive | inactive | inactive | inactive | inactive | inactive | inactive | inactive |  | inactive | inactive | 
SC1CCCCC1 | inactive |  | inactive | 50.5 µM (active) | inactive | inactive | inactive | inactive | inactive | inactive | inactive | inactive | inactive | inactive | inactive | inactive | inactive | 
CS(=O)(=O)c1ccc([C@@H](CC2CCCC2)C(=O)Nc2cnccn2)cc1Cl |  |  | 34.4 µM (active) | 61.1 µM (active) | inactive | inactive | inactive | inactive |  | inactive | inactive | inactive | inactive |  |  | inactive |  | 
Cc1c(O)c(=O)ccn1C | inactive | inactive | inactive | inactive | inactive | inactive | inactive | inactive | inactive | inactive | inactive | inactive | inactive | inactive | inactive | inactive | inactive | inactive
CC(O)(c1ccc(Cl)cc1)c1ccc(Cl)cc1 | inactive | inactive |  | 27.3 µM (active) | inactive | inactive | inactive | inactive | inactive | inactive | inactive | inactive | inactive | inactive | inactive | inactive | inactive | 
CC[C@@H](C)[C@H](N)C(=O)O | inactive | inactive | inactive | inactive |  | inactive | inactive |  | inactive | inactive | inactive | inactive | inactive |  | inactive | inactive | inactive | inactive
COc1cc2c(cc1OC)[C@@H](Cc1cc(OC)c(OC)c(OC)c1)[N+](C)(CCCOC(=O)CC/C=C/CCC(=O)OCCC[N+]1(C)CCc3cc(OC)c(OC)cc3[C@H]1Cc1cc(OC)c(OC)c(OC)c1)CC2 (stereo partly drawn) | inactive |  | inactive | inactive | inactive | inactive | inactive |  | inactive | inactive | inactive | inactive | inactive | inactive |  | inactive | inactive | 
COc1c(Br)cc(Br)c(C)c1Br | inactive | inactive | inactive |  | inactive | inactive | inactive | inactive | inactive | inactive | inactive | inactive | inactive | inactive | inactive | inactive |  | 
